Several values for one entry are separate records, joined by “and”; a condition that tells them apart may be missing. Equal entries are not always repeated. Records with an inconclusive call do not appear. Activity calls are given as the source filed them. Unless noted, the call rests on the fitted dose curve; in most records, active means well fitted curve in the direction sought with a large enough effect in the repeat runs; inconclusive means weak or mixed curves; inactive means no such curve, though single readings can be large; an effect the other way counts as inactive or inconclusive.
How the values were obtained:
[1] = qHTS assay for small molecule agonists of the p53 signaling pathway (AID 651631; calls by dose curve; further: nearly all actives have a fitted effect of over 15% in size; further: potency means the concentration at half of the fitted maximal effect)
How it was run: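 HCT-116 cells carrying a beta-lactamase reporter under p53 response elements were dosed with compound for 16 h at 37 °C. LiveBLAzer B/G FRET substrate was then added for 2 h at room temperature, and fluorescence intensity was read to detect pathway agonism.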

[2] = qHTS assay for small molecules that induce genotoxicity in human embryonic kidney cells expressing luciferase-tagged ATAD5 (AID 651632); further: nearly all actives have a fitted effect of over 15% in size
How it was run: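 Cells were seeded at 2,000 per well, dosed with compound, and incubated 16 hr at 37C in 5% CO2. Luciferase activity was then quantified after a 30 min room-temperature incubation with Amplite.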

[3] = qHTS assay for small molecule agonists of the p53 signaling pathway - cell viability (AID 651633; calls by dose curve; further: nearly all actives have a fitted effect of over 30% in size; further: potency means the concentration at half of the fitted maximal effect;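 on activity change, negative = cytotoxicity: p53RE-bla HCT reporter cells with a stable beta-lactamase p53 reporter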)
How it was run: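 Viability counter-read: CellTiter-Glo luminescence (30 min, room temperature) in the same p53RE-bla plates. These plates had been exposed to compounds for 16 h at 37 C.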

[4] = qHTS assay for small molecules that induce genotoxicity in human embryonic kidney cells expressing luciferase-tagged ATAD5 - cell viability (AID 651634; calls by dose curve; further: nearly all actives have a fitted effect of over 25% in size)
How it was run: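 Cells (HEK293T, luciferase-tagged ATAD5) are seeded at 2,000 per well, dosed with compound or DMSO vehicle, and incubated 15.5 hr at 37C and 5% CO2. CellTiter-Fluor is added for 30 min before fluorescence is measured.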

[5] = qHTS assay for small molecule disruptors of the mitochondrial membrane potential - cell viability (AID 720634; calls by dose curve; further: nearly all actives have a fitted effect of over 20% in size; further: potency means the concentration at half of the fitted maximal effect;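 on activity change, negative = cytotoxicity: human HepG2 liver cancer cells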)
How it was run: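 Cytotoxicity was measured by ATP quantitation in HepG2 wells that had first been treated with compound for 1 hr and stained with m-MPI dye; CellTiter-Glo incubation was 30 min at room temperature.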

[6] = qHTS assay to test for compound auto fluorescence at 590 nm (red) in HepG2 cells (AID 720674)
How it was run: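 Red autofluorescence (Ex/Em 540/590 nm, Rose Bengal sodium equivalents) was measured in HepG2 cells, 2,000 per well in MEM plus 10% FBS, plated overnight at 37 C. Readings were taken 1 hr after adding 23 nL compound or DMSO, at 37 C and 5% CO2.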

[7] = qHTS assay to test for compound auto fluorescence at 535 nm (green) in HepG2 cells (AID 720675)
[8] = qHTS assay to test for compound auto fluorescence at 460 nm (blue) in HEK293 cells (AID 720678)
How it was run: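 Measured: blue fluorescence (Ex 405/Em 460 nm) of compound-treated HEK293 cells, incubated overnight at 37C with 5% CO2 and scaled to triamterene equivalents.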

[9] = qHTS assay to test for compound auto fluorescence at 590 nm (red) in HEK293 cells (AID 720679)
How it was run: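 Using HEK293 cells at 2,000 per well, the screen added 23 nL of each compound after cell attachment and incubated overnight (37C, 5% CO2). The plate reader then captured red-label fluorescence, Ex/Em 540/590nm.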

[10] = qHTS assay to test for compound auto fluorescence at 535 nm (green) in HEK293 cells (AID 720680)
[11] = qHTS assay to test for compound auto fluorescence at 460 nm (blue) in HEK293 cell free culture (AID 720681)
How it was run: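 Blue fluorescence (Ex 405/Em 460 nm, triamterene-equivalent) was read immediately after pin transfer of compound or DMSO into medium (DMEM, 10% FBS) without cells.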

[12] = qHTS assay to test for compound auto fluorescence at 535 nm (green) in HEK293 cell free culture (AID 720682)
How it was run: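 Green-label autofluorescence (485 nm excitation, 535 nm emission) measured on compound added to cell-free culture medium (DMEM, 10% FBS). Output is expressed relative to fluorescein.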

[13] = qHTS assay to test for compound auto fluorescence at 590 nm (red) in HepG2 cell free culture (AID 720684)
How it was run: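 Cell-free; medium MEM + 10% FBS; compound or DMSO added by pintool; read Ex 540/Em 590 nm; Rose Bengal sodium as red reference fluorophore.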

[14] = qHTS assay to test for compound auto fluorescence at 460 nm (blue) in HepG2 cell free culture (AID 720685)
How it was run: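 Cell-free plates of MEM plus 10% FBS received 23 nL compound or DMSO vehicle; blue-channel (405/460 nm) intensity scored against triamterene as reference fluorophore.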

[15] = qHTS assay to test for compound auto fluorescence at 460 nm (blue) in HepG2 cells (AID 720687)
How it was run: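 Blue-channel autofluorescence (Ex/Em 405/460 nm, triamterene-equivalent) was measured after 1 hr compound exposure at 37 C, 5% CO2. Cells were HepG2, plated overnight at 37 C in MEM plus 10% FBS.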

[16] = biological target: Glucocorticoid receptor (Homo sapiens) (UniProt P04150); test: qHTS assay to identify small molecule agonists of the glucocorticoid receptor (GR) signaling pathway (AID 720691; active means well fitted activation curve with a large enough effect in the signal ratio in the repeat runs, not every such curve was filed as active; the % refers to the signal ratio); details: GR-bla HeLa, beta-lactamase reporter ratio, 18 h; activation: at 62.4 µM (top of the series)
How it was run: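 Steps: seed GR-bla HeLa cells, incubate 4 h at 37 C/5% CO2; pin-transfer DMSO-dissolved compounds; incubate 18 h at 37 C; add LiveBLAzer B/G FRET substrate; after 2 h at room temperature, measure fluorescence.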

[17] = qHTS assay to test for compound auto fluorescence at 590 nm (red) in HEK293 cell free culture (AID 720683)
How it was run: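 Red-channel autofluorescence of compounds in culture medium (DMEM, 10% FBS), no cells, measured at 540/590 nm. Rose Bengal sodium is the reference fluorophore for equivalence.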

[18] = qHTS assay for small molecule disruptors of the mitochondrial membrane potential (AID 720635); further: potency means the concentration at half of the fitted maximal effect
How it was run: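 Mitochondrial membrane potential tracked with Mito-MPS dye, red aggregates (ex 540/em 590 nm) against green monomers (ex 490/em 535 nm). Compound treatment 1 hr at 37C, dye 30 min in HepG2.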

[19] = qHTS assay to test for compound auto fluorescence at 535 nm (green) in HepG2 cell free culture (AID 720686)
[20] = biological target: Glucocorticoid receptor (Homo sapiens) (UniProt P04150); test: qHTS assay to identify small molecule antagonists of the glucocorticoid receptor (GR) signaling pathway (AID 720692; active means well fitted inhibition curve with a large enough effect in the signal ratio in the repeat runs, not every such curve was filed as active; the % refers to the signal ratio; further: potency means the concentration at half of the fitted maximal effect)
How it was run: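 Antagonism was scored as loss of dexamethasone-driven (5 nM final) reporter signal in HeLa cells bearing a glucocorticoid response element–beta-lactamase construct, after 18 h compound exposure at 37 C and 2 h FRET substrate loading.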
On the % scale 0 is the no-effect control and ±100 the full control effect.

Sequence of Glucocorticoid receptor (Homo sapiens) (P04150 whole entry, looked up): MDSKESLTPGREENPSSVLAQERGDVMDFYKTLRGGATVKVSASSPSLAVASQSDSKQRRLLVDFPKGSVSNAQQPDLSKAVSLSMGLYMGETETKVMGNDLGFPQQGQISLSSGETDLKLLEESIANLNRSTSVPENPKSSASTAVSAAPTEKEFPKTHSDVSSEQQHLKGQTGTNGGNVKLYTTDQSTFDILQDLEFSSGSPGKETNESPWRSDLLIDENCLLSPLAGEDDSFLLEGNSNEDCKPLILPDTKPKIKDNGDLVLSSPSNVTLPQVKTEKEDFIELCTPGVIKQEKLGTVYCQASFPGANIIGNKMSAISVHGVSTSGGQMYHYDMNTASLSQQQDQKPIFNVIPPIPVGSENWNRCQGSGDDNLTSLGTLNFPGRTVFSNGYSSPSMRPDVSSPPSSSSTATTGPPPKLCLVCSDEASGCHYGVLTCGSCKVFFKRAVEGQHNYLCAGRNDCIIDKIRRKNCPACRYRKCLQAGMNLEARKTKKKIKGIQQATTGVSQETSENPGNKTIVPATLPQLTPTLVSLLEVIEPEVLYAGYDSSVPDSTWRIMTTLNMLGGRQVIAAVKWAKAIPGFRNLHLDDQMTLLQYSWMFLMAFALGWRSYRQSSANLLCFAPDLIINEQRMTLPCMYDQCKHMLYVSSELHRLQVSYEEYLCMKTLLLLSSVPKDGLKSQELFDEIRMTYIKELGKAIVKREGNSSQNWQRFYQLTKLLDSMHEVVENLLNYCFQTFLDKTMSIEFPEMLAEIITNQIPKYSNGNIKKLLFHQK

CC(Cc1ccc2c(c1)OCO2)NO (configuration not stated)
inactive: Potency [1] | Potency [2] | Potency [3] | Potency [4] | Potency [5] | outcome [6] | Potency [7] | Potency [8] | outcome [9] | outcome [10] | Potency [11] | outcome [12] | outcome [13] | Potency [14] | Potency [15] | Potency [16]

C=CC(=C)C
inactive: Potency [1] | Potency [2] | Potency [3] | Potency [4] | Potency [5] | Potency [7] | Potency [8] | outcome [10] | Potency [11] | outcome [12] | outcome [17] | outcome [13] | Potency [14] | Potency [15]

O=NN(CCO)CCO
inactive: Potency [1] | Potency [2] | Potency [3] | Potency [4] | Potency [5] | Potency [18] | outcome [6] | Potency [7] | Potency [8] | outcome [9] | outcome [10] | Potency [11] | outcome [12] | outcome [13] | Potency [14] | Potency [19] | Potency [15] | Potency [16] | Potency [20]

NC(=O)C(Cl)Cl
inactive: Potency [1] | Potency [2] | Potency [3] | Potency [4] | Potency [5] | outcome [6] | Potency [7] | Potency [8] | outcome [9] | outcome [10] | Potency [11] | outcome [12] | outcome [17] | outcome [13] | Potency [14] | Potency [19] | Potency [15] | Potency [16] | Potency [20]

CN/C(=N\[N+](=O)[O-])NCc1cnc(Cl)s1
inactive: Potency [1] | Potency [2] | Potency [3] | Potency [4] | Potency [5] | outcome [6] | Potency [7] | Potency [8] | outcome [9] | outcome [10] | Potency [11] | outcome [17] | outcome [13] | Potency [14] | Potency [19] | Potency [15]

O=C(Cl)c1ccccc1F
inactive: Potency [1] | Potency [2] | Potency [3] | Potency [4] | Potency [5] | Potency [18] | outcome [6] | Potency [7] | Potency [8] | outcome [9] | outcome [10] | Potency [11] | outcome [12] | outcome [17] | outcome [13] | Potency [14] | Potency [19] | Potency [15]

COc1ccc2c(c1OC)C(=O)O[C@@H]2[C@H]1c2cc3c(cc2CCN1C)OCO3
inactive: Potency [1] | Potency [2] | Potency [3] | Potency [4] | Potency [5] | outcome [6] | Potency [7] | Potency [8] | outcome [9] | outcome [10] | Potency [11] | outcome [12] | outcome [17] | outcome [13] | Potency [14] | Potency [19] | Potency [15]

CCCCC/C=C\C/C=C\C/C=C\C/C=C\CCCC(=O)NCC(=O)O
inactive: activation [1] -5.49% [at 8.3 µM] | activation [2] -2.3% [at 8.08 µM] | activity change, negative = cytotoxicity [3] -17.5% [at 8.08 µM] | activity, negative = cytotoxicity [4] 5.25% [at 8.08 µM] | activity change, negative = cytotoxicity [5] -7.39% [at 8.08 µM] | fluorescence, relative to Rose Bengal [6] -0.484% [at 3.72 µM] | fluorescence, % of fluorescein control [7] 0.165% [at 3.72 µM] | fluorescence, % of triamterene [8] -0.0359% [at 3.72 µM] | fluorescence, % of fluorescent control [9] 0.123% [at 3.72 µM] | fluorescence, % of fluorescein [10] -0.212% [at 3.72 µM] | fluorescence, % of fluorescent control [11] -0.0427% [at 3.72 µM] | fluorescence, % of fluorescent control [17] 0.173% [at 3.72 µM] | fluorescence, % of Rose Bengal [13] 0.0912% [at 3.72 µM] | fluorescence, % of fluorescent control [14] -0.0542% [at 3.72 µM] | fluorescence, % of fluorescein control [19] 0.0024% [at 3.72 µM] | fluorescence, % of fluorescent control [15] -0.108% [at 3.72 µM] | activation [16] 0.54% [at 6.9 µM] | activity change, negative = inhibition [20] 22.5% [at 7.04 µM]

Cc1nn(-c2cc(NS(C)(=O)=O)c(Cl)cc2Cl)c(=O)n1C(F)F
inactive: Potency [1] | Potency [2] | Potency [3] | Potency [4] | Potency [5] | Potency [7] | Potency [8] | outcome [9] | outcome [10] | Potency [11] | outcome [12] | outcome [17] | outcome [13] | Potency [14] | Potency [19] | Potency [15]

O=C1C(Cl)=C(Cl)C(=O)C(Cl)=C1Cl
active: Potency [1] 30.5 µM and 6.11 µM | Potency [3] 19.3 µM and 21.7 µM | Potency [5] 30.5 µM and 27.3 µM | Potency [18] 8.6 µM and 8.63 µM | Potency [20] 30.9 µM
inactive: Potency [2] | Potency [4] | outcome [6] | Potency [7] | Potency [8] | outcome [9] | outcome [10] | Potency [11] | outcome [12] | outcome [17] | outcome [13] | Potency [14] | Potency [15] | Potency [16]

Nc1ccccc1-c1ccccc1
inactive: Potency [1] | Potency [2] | Potency [5] | outcome [6] | Potency [7] | Potency [8] | outcome [9] | outcome [10] | Potency [11] | outcome [12] | outcome [17] | outcome [13] | Potency [14] | Potency [19] | Potency [15] | Potency [16]

CC1=C2C[C@H]3[C@@H](CC=C4C[C@@H](O)CC[C@@]43C)[C@@H]2CC[C@]12O[C@@H]1C[C@H](C)CN[C@H]1[C@H]2C
inactive: Potency [1] | Potency [2] | Potency [3] | Potency [4] | outcome [6] | Potency [7] | Potency [8] | outcome [9] | outcome [10] | Potency [11] | outcome [12] | outcome [17] | outcome [13] | Potency [19] | Potency [15] | Potency [16]

CCCCCON=O
inactive: Potency [1] | Potency [2] | Potency [3] | Potency [5] | Potency [18] | outcome [6] | Potency [7] | Potency [8] | outcome [9] | outcome [10] | Potency [11] | outcome [17] | outcome [13] | Potency [14] | Potency [19] | Potency [15]

CCN(CC)C(=O)N[C@@H]1C=C2c3cccc4[nH]cc(c34)C[C@@H]2N(C)C1
active: Potency [18] 1.68 µM
inactive: Potency [1] | Potency [2] | Potency [3] | Potency [5] | outcome [6] | Potency [7] | Potency [8] | Potency [11] | outcome [12] | outcome [17] | outcome [13] | Potency [14] | Potency [19] | Potency [15] | Potency [16] | Potency [20]

From PubChem BioAssay (Tox21)
